TR-FRET SRC-2 ct = counter-screen for PPARgamma SRC-2 recruitment agonists: TR-FRET artefact. active compounds read high. TR-FRET ratio at 8 µM. 200,000 compounds, 0.4% hits. AID 1049
SRC1 TRFRET art = flags TR-FRET format artefacts in PPARgamma SRC-1 recruitment agonist screen. TR-FRET detection artefact counter-screen, emission ratio; active compounds read high. TR-FRET ratio at 8 µM. 99,000 compounds, 0.34% hits. AID 1051; in the data active = TR-FRET ratio above about 2300
PPARg SRC-1 ag = agonists of human PPARgamma SRC-1 coactivator recruitment; P37231; 200,000 compounds, 0.41% hits; PPARgamma-SRC-1 coactivator recruitment biochemical assay; activation, % at 8 µM; AID 631; in the data active = activation above about 19%;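 note: 0% = DMSO and 100% = reference agonist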
Target sequence (P37231 whole entry, looked up): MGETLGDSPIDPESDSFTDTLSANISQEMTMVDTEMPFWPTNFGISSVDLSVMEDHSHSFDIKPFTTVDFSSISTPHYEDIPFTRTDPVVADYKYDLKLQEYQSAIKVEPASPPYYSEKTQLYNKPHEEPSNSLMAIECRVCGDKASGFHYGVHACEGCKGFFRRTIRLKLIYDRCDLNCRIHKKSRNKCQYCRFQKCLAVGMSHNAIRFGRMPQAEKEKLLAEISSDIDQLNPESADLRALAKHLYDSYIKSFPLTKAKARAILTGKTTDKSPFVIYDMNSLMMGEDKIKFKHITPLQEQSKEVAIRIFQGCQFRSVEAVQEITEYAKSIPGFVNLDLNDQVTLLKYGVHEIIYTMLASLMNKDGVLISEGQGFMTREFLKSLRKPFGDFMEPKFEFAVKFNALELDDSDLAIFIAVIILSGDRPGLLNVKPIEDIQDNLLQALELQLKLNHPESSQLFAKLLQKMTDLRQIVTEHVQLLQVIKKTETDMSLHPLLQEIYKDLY
PPARg SRC-3 ag = promotes SRC-3 coactivator recruitment by human PPARgamma; activation, % at 8 µM; P37231; biochemical PPARgamma/SRC-3 coactivator recruitment assay; 200,000 compounds, 0.26% hits; in the data active = activation above about 23%;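 note: 0% = DMSO and 100% = reference agonist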
SRC3 TRFRET art = flags TR-FRET format artefacts in PPARgamma SRC-3 recruitment agonist screen; AID 1048; 99,000 compounds, 0.39% hits; TR-FRET artefact counter-screen, PPARgamma/SRC-3 format; active compounds read high; TR-FRET ratio at 8 µM
PPARg SRC2 recr = agonists of SRC-2 recruitment by human PPARgamma | P37231 | PPARgamma LBD-SRC-2 recruitment, biochemical | activation, % at 8 µM | 200,000 compounds, 0.34% hits | AID 1032; in the data active = activation above about 22%;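 note: 0% = vehicle and 100% = reference agonist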
Numbers without * were called inactive. Only some compounds are listed: those with a hit (about 0.9% of all), similar ones and a draw of the others. Cut-off read from the data, not from the text of the source, unless noted: active = TR-FRET ratio above about 2000; inactive = the rest.

How did COc1ccc(C(=O)Nn2c(SCC(=O)c3ccc(Cl)cc3)nc3ccccc3c2=O)cc1 do in these assays?
TR-FRET SRC-2 ct: 2000*; PPARg SRC-1 ag: -1; PPARg SRC-3 ag: 7; PPARg SRC2 recr: 5

Results for CN(C)S(=O)(=O)c1cccc(NC(=O)c2cc(-c3cccs3)nn2-c2cccc(Cl)c2)c1 ?
TR-FRET SRC-2 ct: 2193*; SRC1 TRFRET art: 2166; PPARg SRC-1 ag: 11; PPARg SRC-3 ag: 8; SRC3 TRFRET art: 2416*; PPARg SRC2 recr: 9

What do the screens show for `Cc1ccc(/C=C2\SC(N)=NC2=O)s1`?
TR-FRET SRC-2 ct: 1747; SRC1 TRFRET art: 2150; PPARg SRC-1 ag: 10; PPARg SRC-3 ag: 7; SRC3 TRFRET art: 1453; PPARg SRC2 recr: 24*

Results for Cc1c(Nc2scc(-c3ccccc3)[n+]2-c2ccccc2)c(=O)n(-c2ccccc2)n1C ?
TR-FRET SRC-2 ct: 1361; SRC1 TRFRET art: 1586; PPARg SRC-1 ag: -2; PPARg SRC-3 ag: -5; SRC3 TRFRET art: 1624; PPARg SRC2 recr: -4

Results for CC(=O)c1sc(NC(=O)c2ccco2)nc1-c1ccccc1 ?
TR-FRET SRC-2 ct: 1647; PPARg SRC-1 ag: 6; PPARg SRC-3 ag: 8; PPARg SRC2 recr: 6

How did CCN(CC)c1ccc2cc(-c3nc4ccccc4[nH]3)c(=O)oc2c1 do in these assays?
TR-FRET SRC-2 ct: 1621; PPARg SRC-1 ag: 26*; PPARg SRC-3 ag: 9; PPARg SRC2 recr: 5

What do the screens show for `CC12CC3(C)CC(C)(C1)CC(NC(=O)N1CCCC1)(C2)C3`?
TR-FRET SRC-2 ct: 1633; PPARg SRC-1 ag: 2; PPARg SRC-3 ag: 15; PPARg SRC2 recr: -2

How did COc1ccc(N2CCN(Cc3cc(=O)oc4cc(C)c(Cl)cc34)CC2)cc1 do in these assays?
TR-FRET SRC-2 ct: 1497; SRC1 TRFRET art: 1660; PPARg SRC-1 ag: 2; PPARg SRC-3 ag: -2; SRC3 TRFRET art: 1784; PPARg SRC2 recr: 0

How did O=C(CSc1nnc2c3ccccc3c3ccccc3c2n1)Nc1ccccc1 do in these assays?
TR-FRET SRC-2 ct: 1585; PPARg SRC-1 ag: 64*; PPARg SRC-3 ag: 13; PPARg SRC2 recr: 6

How did Cc1cc(C)c2cc(C#N)c(N3CCCN(S(=O)(=O)c4ccccc4)CC3)nc2c1 do in these assays?
TR-FRET SRC-2 ct: 1481; PPARg SRC-1 ag: -1; PPARg SRC-3 ag: 4; PPARg SRC2 recr: 2

What do the screens show for `O=C(CSc1ncnc2c1oc1ccccc12)NCC1CCCO1` (stereo unspecified)?
TR-FRET SRC-2 ct: 3902*; PPARg SRC-1 ag: 95*; PPARg SRC-3 ag: 131*; PPARg SRC2 recr: 110*

Results for O=C1CCCN2N=C(SCC(=O)N3N=C(c4ccc(Br)cc4)CC3c3ccc(F)cc3)SC2=N1 (stereo unspecified) ?
TR-FRET SRC-2 ct: 2012*; SRC1 TRFRET art: 2131; PPARg SRC-1 ag: -4; PPARg SRC-3 ag: -3; SRC3 TRFRET art: 2326*; PPARg SRC2 recr: -2

How did Oc1ccc(NCc2cccc(OCc3ccc(F)cc3)c2)cc1 do in these assays?
TR-FRET SRC-2 ct: 1856; SRC1 TRFRET art: 1688; PPARg SRC-1 ag: 23*; PPARg SRC-3 ag: 3; SRC3 TRFRET art: 1598; PPARg SRC2 recr: -1

How did O=C(CC1CCCC1)Nc1ccc2c(c1)CCC2 do in these assays?
TR-FRET SRC-2 ct: 1871; PPARg SRC-1 ag: 8; PPARg SRC-3 ag: 13; PPARg SRC2 recr: 57*

How did O=C(CS(=O)CC(=O)N(c1cccc(F)c1)C(C(=O)NC1CCCCC1)c1ccco1)Nc1ccc(F)cc1 (stereo unspecified) do in these assays?
TR-FRET SRC-2 ct: 1504; SRC1 TRFRET art: 1783; PPARg SRC-1 ag: 1; PPARg SRC-3 ag: 4; SRC3 TRFRET art: 1675; PPARg SRC2 recr: -13

How did S=c1[nH]c2ccc(Cl)cc2[nH]1 do in these assays?
TR-FRET SRC-2 ct: 1677; PPARg SRC-1 ag: 5; PPARg SRC-3 ag: 5; PPARg SRC2 recr: 24*

How did CN1CCc2c(sc3c2C(=O)NC(c2ccc(-c4cccc(Cl)c4)o2)N3)C1 (stereo unspecified) do in these assays?
TR-FRET SRC-2 ct: 1595; SRC1 TRFRET art: 2385*; PPARg SRC-1 ag: 17; PPARg SRC-3 ag: 8; SRC3 TRFRET art: 1691; PPARg SRC2 recr: 8

What do the screens show for `Cn1c(=O)c2c(nc(Br)n2CCSc2ncccn2)n(C)c1=O`?
TR-FRET SRC-2 ct: 1376; PPARg SRC-1 ag: 4; PPARg SRC-3 ag: -8; PPARg SRC2 recr: 1

Results for CCOC(=O)c1sc(=NC(=O)c2cccc(OC)c2)n(C)c1C ?
TR-FRET SRC-2 ct: 1534; PPARg SRC-1 ag: 80*; PPARg SRC-3 ag: -5; PPARg SRC2 recr: -1

What do the screens show for `O=C1CSC(c2ccccc2[N+](=O)[O-])N1c1ccccc1` (stereo unspecified)?
TR-FRET SRC-2 ct: 1487; SRC1 TRFRET art: 1781; PPARg SRC-1 ag: -2; PPARg SRC-3 ag: 2; SRC3 TRFRET art: 1668; PPARg SRC2 recr: 2

What do the screens show for `O=C(c1ccccc1)N1CCSC1=S`?
TR-FRET SRC-2 ct: 1438; PPARg SRC-1 ag: -3; PPARg SRC-3 ag: -4; PPARg SRC2 recr: -3

What do the screens show for `O=C(Nc1ccc([N+](=O)[O-])cc1)/C(=C/c1cccc([N+](=O)[O-])c1)NC(=O)C1CCCCC1`?
TR-FRET SRC-2 ct: 1705; PPARg SRC-1 ag: -1; PPARg SRC-3 ag: 8; PPARg SRC2 recr: 24*

How did CNS(=O)(=O)c1cnccc1N1CCN(C)CC1 do in these assays?
TR-FRET SRC-2 ct: 1456; SRC1 TRFRET art: 1443; PPARg SRC-1 ag: -3; PPARg SRC-3 ag: 0; SRC3 TRFRET art: 1651; PPARg SRC2 recr: -8

Results for Cc1ccc2[nH]c3c(N4CCCCCC4)ncnc3c2c1 ?
TR-FRET SRC-2 ct: 1520; PPARg SRC-1 ag: -2; PPARg SRC-3 ag: -2; PPARg SRC2 recr: 0

How did CCOc1ccc(C2C(C(=O)c3ccco3)=C(O)C(=O)N2CCCn2ccnc2)cc1 (stereo unspecified) do in these assays?
TR-FRET SRC-2 ct: 1743; PPARg SRC-1 ag: 8; PPARg SRC-3 ag: 16; PPARg SRC2 recr: 19

How did Cc1cccc(N2CCN(C(=O)CC(NC(=O)c3ccccc3)c3ccccc3)CC2C)c1 (stereo unspecified) do in these assays?
TR-FRET SRC-2 ct: 1450; SRC1 TRFRET art: 1785; PPARg SRC-1 ag: 1; PPARg SRC-3 ag: 0; SRC3 TRFRET art: 1400; PPARg SRC2 recr: -2

How did COc1ccc(-c2cc(-c3ccccc3)c(C#N)c(SCC(=O)Nc3ncc(C)s3)n2)cc1 do in these assays?
TR-FRET SRC-2 ct: 1634; SRC1 TRFRET art: 2146; PPARg SRC-1 ag: 3; PPARg SRC-3 ag: 8; SRC3 TRFRET art: 2402*; PPARg SRC2 recr: 6

Results for Cc1cccc(NC(=O)CSc2c3c(nc4ccccc24)CCC3)n1 ?
TR-FRET SRC-2 ct: 1518; SRC1 TRFRET art: 1807; PPARg SRC-1 ag: -3; PPARg SRC-3 ag: 5; SRC3 TRFRET art: 1583; PPARg SRC2 recr: 7

Assay outcomes from PubChem.
